# ADAM17 inh – ADAM17 inhibition, QFRET primary screen; inhibition, % at 6.95 µM; 370,000 tested, 0.83% active; recombinant ADAM17, EDANS/DABCYL FRET peptide cleavage; P78536;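 active = inhibition above the mean of compounds lying between control limits plus 3 SD, set per campaign, cut at about 8.5% in these data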
# aDG glyco act – increases alpha dystroglycan glycosylation. Pro5-aDG cells, alpha-DG glycosylation AlphaScreen (IIH6); 0% Pro5, 100% B10-LARGE cell signal. activation, % at 10 µM. 360,000 tested, 0.22% active. AID 624168;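 active = activation of at least 8% versus controls, or a plate z-score of at least 8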;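 note: Pro5 are CHO cells carrying HIG-tagged alpha-DG that lacks glycosylation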
# GRIN3A LBD mod – modulators (binders) of human NR3A ligand-binding domain | NR3A LBD differential scanning fluorimetry, Tm shift; 0% = protein alone, 100% = glycine-bound protein | Tm shift relative to glycine control, % at 25 µM | 340,000 tested, 2.5% active;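 active = melting temperature shift of at least 10% of the positive control shift, at one fixed dose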
# FAS-TE inh – blocks the thioesterase domain of human fatty acid synthase. inhibition, % at 15 µM. recombinant FAS-TE, OMFH fluorogenic substrate, fluorescence endpoint. AID 602261. P49327. 360,000 tested, 0.67% active;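 active = compounds whose normalised, plate-corrected inhibition of enzyme fluorescence in the single-dose primary screen is 50% or more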
# ADAM10 inh – ADAM10 inhibition, QFRET primary screen | O14672 | recombinant ADAM10, EDANS/DABCYL FRET peptide cleavage, 3 h | inhibition, % at 7 µM | 370,000 tested, 0.62% active | AID 720582;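 active = inhibition above a per-campaign cutoff equal to the mean of compounds falling between control-based bounds plus 3 SD, cut at about 20% in these data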
# Target sequence (O14672 214-748 limits assumed): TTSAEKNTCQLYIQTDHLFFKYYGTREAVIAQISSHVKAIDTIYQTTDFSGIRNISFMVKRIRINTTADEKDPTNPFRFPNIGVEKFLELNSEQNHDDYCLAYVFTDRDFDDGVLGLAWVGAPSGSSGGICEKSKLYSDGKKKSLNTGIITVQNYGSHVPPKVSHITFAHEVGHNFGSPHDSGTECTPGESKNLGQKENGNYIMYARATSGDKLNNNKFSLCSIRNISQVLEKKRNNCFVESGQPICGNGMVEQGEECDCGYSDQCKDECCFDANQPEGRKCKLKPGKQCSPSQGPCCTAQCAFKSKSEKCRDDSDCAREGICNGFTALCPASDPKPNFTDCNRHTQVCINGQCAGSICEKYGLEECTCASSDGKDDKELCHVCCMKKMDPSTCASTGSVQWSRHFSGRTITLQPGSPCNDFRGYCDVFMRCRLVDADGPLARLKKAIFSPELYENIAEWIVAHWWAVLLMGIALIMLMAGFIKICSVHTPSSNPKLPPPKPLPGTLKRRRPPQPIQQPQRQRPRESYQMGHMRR
# Hits are given with their value; . = inactive; / = not tested or not shown. Compounds with a hit are over-represented: about 4% of the library has one in this group of screens.
SMILES,ADAM17 inh,aDG glyco act,GRIN3A LBD mod,FAS-TE inh,ADAM10 inh
COc1ccccc1C(=O)Nc1ccc2nc(SCC(=O)N(C)C)sc2c1,.,.,.,.,.
O=C(O)COc1ccc(NC(=O)c2ccc(NC(=O)c3ccco3)cc2)cc1,.,.,.,.,.
CCn1c(O)c(/C=C2\C=NN=C2c2ccc(C)cc2)sc1=S,.,.,12,.,.
CCCCNC(=O)COC(=O)c1ccc(F)cc1Cl,.,.,.,.,.
CN(C(=O)CSc1nc2ccccc2c(=O)n1-c1ccc(F)cc1)C1CCS(=O)(=O)C1 (configuration not stated),.,.,.,.,.
Cc1cc(C(=O)NN=Cc2ccccc2C(=O)O)n[nH]1,.,/,/,/,.
COc1ccc2c(c1)c(CC(=O)Nc1cccc(S(N)(=O)=O)c1)c(C)n2C(=O)c1ccc(Cl)cc1,.,.,22.9,.,.
Cc1cccc(Nc2nc(NCc3ccco3)nc(N3CCOCC3)n2)c1,.,.,.,.,.
NC(c1ccccc1)c1csc(NC(=O)NCCc2ccccc2)n1 (configuration not stated),.,.,/,.,.
O=C1C=C(Nc2ccccc2)c2ccccc2C1=O,.,11.2,.,.,.
COc1ccc(C(=O)Nc2ccc(S(=O)(=O)NC(C)(C)C)cc2)cc1[N+](=O)[O-],.,.,28,.,.
COc1ccc2c(n1)Sc1nc3ccccc3nc1N2,.,.,34,.,.
Cc1ccn2c(C(=O)CSc3ccccc3Cl)c(C)nc2c1,.,.,13.6,.,.
Cc1ccc(C(C(=O)NC(C)(C)C)N(Cc2ccco2)C(=O)Cn2nnc(-c3cccs3)n2)cc1 (configuration not stated),.,.,12,.,.
O=C(NCCNC(=O)Nc1ccc(Cl)cc1)Nc1ccc(Cl)cc1,.,.,22,.,.
OC[C@@H]1[C@@H](c2ccccc2)C(c2cccc(Cl)c2)=NN1c1ccccc1,.,.,26,.,.
CCCCn1nnnc1C(c1cc2ccccc2o1)N(CCC#N)Cc1ccccc1 (configuration not stated),.,.,/,.,.
C=CCC[C@@H](Cc1ccc(F)cc1)C(=O)OCCNC(=O)[C@@H](CC=C)CC(=O)N(CCO)Cc1ccccc1,.,.,.,.,.
COc1ccccc1Sc1nc(-c2ccccn2)ncc1OC,.,.,.,.,.
CSc1cccc(NS(=O)(=O)c2ccccc2)c1,.,.,20,.,.
CN(/N=C/c1cc(Cl)cc(Cl)c1O)C(=S)NC(C)(C)C,.,.,31,.,.
Brc1cc2c(cc1C1OCCCO1)OCO2,.,.,.,.,.
COc1ccc(OC)c(N(CC(=O)Nc2ccccc2C(=O)NCc2ccco2)S(C)(=O)=O)c1,.,.,12.7,.,.
O=C(Nc1ccc(Oc2ccc(NC(=O)Nc3ccccc3Cl)cc2)cc1)Nc1ccccc1Cl,.,.,22,.,.
CCCC12CN(C(=O)c3ccco3)CC(CCC)(CN(C(=O)c3ccco3)C1)C2=O,.,.,.,.,.
SMILES,ADAM17 inh,aDG glyco act,GRIN3A LBD mod,FAS-TE inh,ADAM10 inh
COc1ccc(Nc2nnc(SCC(=O)Nc3ccc4[nH]c(=O)[nH]c4c3)s2)cc1,.,.,.,.,.
Cc1ccccc1Nc1nc(-c2ccccc2)c(C(=O)Nc2cccnc2)s1,.,.,.,.,.
COc1cc(C2c3c([nH]c(=O)[nH]c3=O)Nc3ccc4ccccc4c32)ccc1O (configuration not stated),.,.,26.7,.,.
COC(=O)c1ccc(NC(=O)Nc2cccc(F)c2)cc1,.,.,29.8,.,.
O=C(Nc1cccc2ncccc12)c1ccc(F)cc1,.,.,12,.,.
O=C(CSc1nc(NS(=O)(=O)c2ccccc2)cc(=O)[nH]1)Nc1ccc(Cl)cc1,.,.,.,.,.
Cc1ccc(S(=O)(=O)NCc2ccccc2)cc1C(=O)N1CCCC(C(F)(F)F)C1 (configuration not stated),.,.,.,.,.
CC(=O)Nc1cccc(S(C)(=O)=O)c1,.,.,.,.,.
O=C(NCC1CCCO1)c1ccc2c(=O)n(Cc3ccc(Cl)cc3)c(=S)[nH]c2c1 (configuration not stated),.,.,21.5,.,.
CC1CC(C)CN(CCCNC(=O)c2cn(C)c3ccc(S(=O)(=O)N4CCCC4)cc3c2=O)C1 (configuration not stated),.,.,.,.,.
O=C(CCCn1c(=S)[nH]c2ccccc2c1=O)NC1CCCCC1,.,.,.,.,.
O=C(/C=C/c1ccc(O)c(O)c1)c1ccccc1O,.,.,25.0,.,.
Nc1nonc1-n1nnc(C(=O)N/N=C/c2ccoc2)c1CSc1ccc(Cl)cc1,.,.,34.7,.,.
COc1cc(/C=C2\OC(=O)c3c(OC)cccc32)ccc1O,.,.,16.9,.,.
O=C(Nc1ccccc1)c1ccc(-c2ccc(Br)cc2)o1,.,.,19,.,.
Cc1ccc(/C=N/NC(=O)c2nnn(-c3nonc3N)c2CSc2ccccc2)s1,.,.,29.8,.,.
Cc1ccc(C)c(S(=O)(=O)N2CCN(C(C(=O)Nc3ccc(F)cc3)c3ccccc3)CC2)c1 (configuration not stated),.,.,.,.,.
COc1ccccc1C(=O)N/C(=C\c1cn(S(=O)(=O)N(C)C)c2ccccc12)C(=O)NCCN1CCOCC1,/,.,.,.,/
CCOc1ccc(C(=O)NCc2ccccc2)cc1Br,.,.,11.8,.,.
CCOc1ccc(C(=O)/C=C/c2cn(CN3CCN(C)CC3)c3ccccc23)cc1,.,.,32.1,.,.
O=c1[nH]c(-c2ccc(O)cc2)nc2scc(-c3cccs3)c12,.,.,18.8,.,.
O=[N+]([O-])c1ccc(Nc2ccc(Cl)cc2)nc1,.,.,11,.,.
COc1ccc(C)cc1NC(=O)Nc1ccc2c(c1)CCC2,.,.,11.1,.,.
Cc1nnsc1SCCNC(=O)Nc1ccc(Cl)cc1,.,.,28,.,.
O=C(CCNS(=O)(=O)c1ccc(Cl)cc1)N1CCOCC1,.,.,.,.,.
SMILES,ADAM17 inh,aDG glyco act,GRIN3A LBD mod,FAS-TE inh,ADAM10 inh
O=C(COc1ccc2ccccc2c1Br)NNC(=O)Nc1ccccc1,.,.,10.4,.,.
COc1cc(/C=N/NC(=O)c2ccc3c(c2)OCO3)ccc1O,.,.,.,.,.
O=C(O)c1ccc(-c2nc(-c3ccccc3)cs2)cc1,.,.,.,.,.
CSC[C@H]1CN(Cc2ccccc2)C(=O)[C@@H]1CC(=O)Nc1ccccc1,.,.,/,.,.
OC[C@@H]1[C@@H](c2ccccc2)C(c2ccc(F)cc2)=NN1c1ccccc1,/,.,.,.,/
Cc1ccc(OCCCN(C)C)c(Br)c1,.,.,.,.,.
CN(C)S(=O)(=O)Oc1ccsc1C(=O)Nc1cccc(Cl)c1,.,.,.,.,.
CCOC(=O)C1(C(=O)OCC)C(C(=O)c2ccccc2)C1c1ccccc1 (configuration not stated),.,.,.,.,.
CCN1C(=O)[C@H]2[C@@H](c3ccc(-c4ccc5c(c4)OCO5)c(OC)c3)N[C@@](CC(C)C)(C(=O)OC)[C@H]2C1=O,.,.,.,.,.
CCCc1nc2oc3cc(OC)ccc3c(=O)c2c(=O)n1Cc1ccco1,.,.,.,.,.
O=C(NCCCn1ccnc1)c1ccc2ccccc2c1,.,.,.,.,.
COc1ccc2ccccc2c1/C=N/NC(=O)c1sc(N)c(C#N)c1C,.,.,17,.,.
CCCCCCCCN1C(=O)[C@H](CC(=O)NCCCCc2ccccc2)C[C@@]2(C(=O)OC)CCCCC=C12,.,.,/,.,.

# Compound activity: PubChem, several laboratories
